Lamin A splicing – qHTS Assay for Modulators of Lamin A Splicing; HeLa LMNA splicing GFP/RFP minigene ratio, 48 h; Potency, µM (highest dose often 46.1 µM), for the others: top-dose ratio change, negative = inhibition, hits mostly inhibitors; actives 0.01% (n = 200,000); active = well fitted inhibition curve with a large enough effect in the signal ratio, with a control signal flat, not every such curve was filed as active; inconclusive = small, poorly fitted or top-dose-only effect, or effect the other way, or a change in a side signal; the % refers to the signal ratio; note: potency is the fitted concentration of half-maximal effect
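S3 HeLa stable clones carrying a lamin A-EGFP splicing minigene plus DsRed2 were seeded at 600 cells/well in Opti-MEM with 2% FBS, pin-dosed and incubated 48 h at 37°C. Acumen cytometry (488 nm) gave the GFP/RFP total-intensity ratio.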
ALDH1A1 block – qHTS Assay for Inhibitors of Aldehyde Dehydrogenase 1 (ALDH1A1); Aldehyde dehydrogenase 1A1 (Homo sapiens), P00352; Purified ALDH1A1, NADH fluorescence, propionaldehyde substrate; Potency, µM (titrated, usually from 75.3 µM), for the others: top-dose activity, negative = inhibition, hits mostly inhibitors; actives 7.3% (n = 220,000); AID 1030, 2008;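 note: potency is the fitted concentration of half-maximal effect; plate controls were no enzyme wells and a reference inhibitor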
Target sequence (P00352 whole entry, looked up): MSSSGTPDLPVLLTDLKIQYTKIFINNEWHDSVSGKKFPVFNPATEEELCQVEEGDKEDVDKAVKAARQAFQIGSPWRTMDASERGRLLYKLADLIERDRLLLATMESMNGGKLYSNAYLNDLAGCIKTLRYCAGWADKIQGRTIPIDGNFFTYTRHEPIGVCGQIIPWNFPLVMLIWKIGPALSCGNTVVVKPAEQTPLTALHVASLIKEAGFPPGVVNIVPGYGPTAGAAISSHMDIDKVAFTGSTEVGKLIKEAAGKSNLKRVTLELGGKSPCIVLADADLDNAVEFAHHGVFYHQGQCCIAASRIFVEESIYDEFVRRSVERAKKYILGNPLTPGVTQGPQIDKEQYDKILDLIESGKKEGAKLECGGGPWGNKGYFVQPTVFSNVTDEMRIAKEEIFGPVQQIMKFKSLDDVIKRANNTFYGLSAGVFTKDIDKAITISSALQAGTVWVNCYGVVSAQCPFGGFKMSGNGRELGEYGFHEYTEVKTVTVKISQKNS
PNC inhibitor – High Content Assay for Compounds that inhibit the Assembly of the Perinucleolar Compartment; PC3M PTB-GFP, PNC prevalence imaging, 16 h; stronger effect = lower value; activity change (PNC), negative = inhibition, % at 10 µM; actives 3.1% (n = 140,000); AID 2417, 2010;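 active = readout at or below -70, meaning at least 70% loss of cells showing the perinucleolar compartment, a nuclear body marking cancer cells; inconclusive = readout between -30 and a set limit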;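 note: plate controls were DMSO wells for no effect and camptothecin positive control wells for full effect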
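Read-out is percentage of cells bearing a perinucleolar compartment, from automated 20x imaging of fixed, Hoechst-stained PC3M PTB-GFP cells. Cells were seeded 4 h, then exposed 16 h to compound (23 nl of library stock) in duplicate plates.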
12-hLO inh – qHTS Assay for Inhibitors of 12-hLO (12-human lipoxygenase). AID 1452, 2008. Potency, µM (series often up to 57.1 µM), for inactives: at the highest dose activity change, negative = inhibition, actives largely listed as inhibitors. Polyunsaturated fatty acid lipoxygenase ALOX12 (Homo sapiens), P18054. actives 0.12% (n = 150,000). purified 12-hLO, xylenol orange hydroperoxide absorbance; active = well fitted inhibition curve with a large enough effect; inconclusive = small, poorly fitted or top-dose-only effect; note: potency is the fitted concentration of half-maximal effect; nearly all actives have a fitted effect of over 55% in size
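150 nM 12hLO, 25 mM Hepes pH 7.0 + 0.01% Triton X-100; cpd preinc 15 min RT; 40 uM arachidonic acid, 30 min RT; Fe-XO 30 min; A573/A405 ratio as read-out.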
HPGD inh – qHTS Assay for Inhibitors of HPGD (15-Hydroxyprostaglandin Dehydrogenase) | 15-hydroxyprostaglandin dehydrogenase [NAD(+)] (Homo sapiens), P15428 | purified HPGD, NADH fluorescence kinetic, PGE2 substrate | Potency, µM, for the others: top-dose activity change, negative = inhibition, usual class: inhibitors | actives 4.3% (n = 150,000); note: potency is the fitted concentration of half-maximal effect
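NADH formation kinetics: reaction with 30 uM PGE2 and 1 mM NAD+ (final), 20 nM enzyme, Tris-HCl pH 8 with Tween 20, after 15 min compound preincubation at room temperature. Fluorescence change, last versus first of five reads.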
* = called active by the depositor; ? = inconclusive; / = no result shown; [ ] = dose if it differs, or a comment. This is a sample that favours compounds with a hit; in the whole collection about 10% have one here. Unless noted, calls come from the whole dose curve; as a rule, active = well fitted inhibition curve with a large enough effect (not every such curve was filed as active); inconclusive = small, poorly fitted or top-dose-only effect, or another doubt; inactive = no such curve, though single readings can be large or run the other way. Unless noted, % is set by controls: 0 for no effect and ±100 for the full control effect.

SMILES	Lamin A splicing	ALDH1A1 block	PNC inhibitor	12-hLO inh	HPGD inh
O=C1Nc2ccc(Br)cc2C1(O)Cc1ccccn1 (stereo unspecified)	-2%	12%	-114*	2%	-3%
O=C(NCCc1ccccc1)c1ccc2c(c1)N(Cc1ccccc1Cl)C(=O)c1ccccc1S2	6%[46 µM]	/	/	/	/
O=C(CSCc1ccccc1Cl)NNC(=S)Nc1ccccc1	-3%	14µM*	10	-15%	-21%
Cc1cc(C)c(O)c(-c2cc(C(=O)NCc3ccccc3)[nH]n2)c1	?	?	35	-11%	-13%
Cc1ccc(S(=O)(=O)N2CCCC(C(=O)Nc3cccnc3)C2)cc1 (stereo unspecified)	-3%	4%	-15	0%	-8%
CN(C)c1ncc2nc(CCc3ccccc3)c(=O)n(-c3ccccc3)c2n1	/	?	/	0%	?
COc1cc(OC)c(NC(=O)C(C)n2c(=O)cc(-c3ccccc3)c3c(C)nn(C)c32)cc1Cl (stereo unspecified)	4%[46 µM]	/	/	/	/
COC(=O)C1=C(C)Nc2nnnn2C1c1ccc(Cl)cc1Cl (stereo unspecified)	-1%	8.9µM*	?	-21%	-7%
CCOC(=O)NCC(C)(C)CNC(=O)OCC	13%	3%	-117*	-1%	-6%
C/C=C1\C2C=C(C)C[C@@]1(N)c1ccc(=O)[nH]c1C2	/	7%	/	0%	-5%
CC(NC(=O)COc1cccc(Br)c1)C(=O)O (stereo unspecified)	3%	-10%	26	-7%	/
Cc1ccccc1C(=O)N1CCN(c2ccc(NC(=O)c3ccco3)cc2Cl)CC1	?	?	?	-3%	?
COC(=O)c1ccccc1NC(=O)CN1CCC(NC(=O)c2ccccc2C)CC1	?	20µM*	-3	-4%	-4%
Cc1cc(Cl)cc(Br)c1OCCCN1C(=O)NC(C)(C)C1=O	-4%	?	-80*	0%	-17%
COc1ccc(-c2ccc(=O)n(CC(=O)Nc3ccc(C(=O)NC4CC4)cc3)n2)cc1OC	7%	6%	71	0%	16µM*
COc1ccccc1OCC(=O)NC1CCCCCC1	?	?	25	-2%	10µM*
COC(=O)N1CCC[C@@]2(CCN(c3ccncc3)C2)C1	/	2%	/	3%	-1%
Cc1ccccc1NC(=O)CCC(=O)OCC(=O)c1cccc([N+](=O)[O-])c1	6%[46 µM]	-14%	/	/	/
CCC(=O)N/N=C(\C)CC(=O)Nc1ccc(F)cc1	11%[46 µM]	11%	/	/	/
CC(C)[C@@H](CC(=O)N[C@@H]1CCCC[C@H]1C(=O)N[C@H](CC(=O)N[C@@H](CCC(=O)O)CC(=O)O)Cc1ccccc1)NC(=O)C[C@H](Cc1c[nH]c2ccccc12)NC(=O)[C@@H]1CNCC[C@H]1N	/	-13%	/	-2%	-7%
C[C@@]1(C(NC(=O)c2ccc(-c3ccccc3)cc2)c2ccc(Cl)cc2)C[C@H]1C1CCCCC1 (stereo partly specified)	/	2%	/	7%	-15%
Cc1cc(C)nc(SCCS(=O)Cc2ccc(Cl)cc2)n1 (stereo unspecified)	-12%	?	-110*	-3%	-7%
Cc1ccc(C(c2c(O)cc(C)n(Cc3ccco3)c2=O)N2CCC(C)CC2)cc1 (stereo unspecified)	4%[46 µM]	/	/	/	/
Cc1sc(NC(=O)/C=C/C(=O)O)c(C(N)=O)c1-c1ccc(C(C)(C)C)cc1	?	13µM*	-13	-3%	25µM*
Cc1ccc(C)c(N2CCN(C(=O)c3c(C)oc4nc(C)nc(N5CCOCC5)c34)CC2)c1	-18%[46 µM]	/	/	/	/
SMILES	Lamin A splicing	ALDH1A1 block	PNC inhibitor	12-hLO inh	HPGD inh
CCOC(=O)/C=C1\CC(=O)Nc2nonc2N1	4%	2%	22	3%	32µM*
CS(=O)(=O)Nc1ccc([N+](=O)[O-])cc1Oc1ccccc1	?	-1%	?	-3%	-12%
Cc1ccccc1Cc1c(C)nc2c(C(=O)NCc3ccc4c(c3)OCO4)cnn2c1C	?	?	?	-11%	?
Cc1cc(C)cc(C(=O)OCC(=O)Nc2cccc(S(=O)(=O)NC3=NCCCCC3)c2)c1	?	0%	-96*	-4%	-8%
CSc1ccccc1C(=O)Nc1cccc(N(C)S(C)(=O)=O)c1	-5%	?	?	-4%	-2%
O=C(c1ccccc1)c1coc2ccc(O)c(Cl)c12	?	?	54	-9%	14µM*
COCCn1c(C)cc(/C=C2\NC(=S)N(C)C2=O)c1C	?	16µM*	?	-22%	20µM*
O=C(Nc1cccc(O)c1)N1CCOCC1	-10%	-3%	-100*	-3%	-9%
Cc1csc(SCC(=O)Nc2c(C)n(C)n(-c3ccccc3)c2=O)n1	8%	3%	?	4%	-1%
CCN1CCC(N(Cc2cccc(OC)c2)C(=O)Nc2cccc(C)c2C)CC1	-17%[46 µM]	/	/	/	/
CCOc1ccc(OCC(=O)N2CCOCC2)cc1	3%	-2%	?	-2%	0%
Cc1ccccc1NC(=O)/C(C#N)=C\c1ccsc1	?	-3%	48	-1%	-4%
O=C(NC(=S)Nc1ccc(N2CCCCC2)c(Cl)c1)c1ccc2c(c1)OCCO2	?	10µM*	?	?	?
O=C(N/N=C/c1ccc[nH]1)c1cc(-c2cccs2)nc2ccccc12	?	16µM*	/	/	/
Cc1ccc(NS(=O)(=O)c2cc(-c3n[nH]c(=O)c4ccccc34)ccc2C)cc1	?	?	7	-14%	20µM*
Cn1cc(C(=O)NCc2cccs2)c(=O)c2cc(S(=O)(=O)N3CCCC3)ccc21	-3%	4.5µM*	-4	2%	-8%
O=C(CSc1ccc(F)cc1)NC1CCCCC1	16%[46 µM]	6%	/	/	/
Cc1ccc2c(c1)nnn2C1CCN(C(=O)C23CC4CC(CC(C4)C2)C3)CC1	-3%	18µM*	?	2%	5%
O=C(/C=C/c1ccccc1Cl)c1ccc[nH]1	?	-5%	47	-1%	-29%
O=C(COC(=O)/C=C/c1cccs1)NC(c1ccccc1)c1ccccc1	-4%	10%	-119*	5%	-3%
O=C(CCCCl)NC1=NN(c2ccccc2)C(=O)C1	1%	8.9µM*	-25	-10%	-5%
Cc1cc(C)n(CCc2nc(-c3cc4ccccc4o3)cs2)n1	?	?	25	-5%	-11%
CCOC(=O)C1=C(C)N(c2ccccc2)C(=O)/C1=C\c1ccco1	5%	11µM*	?	3%	-18%
Cc1cc(F)ccc1NC(=O)c1ccc(NS(=O)(=O)c2cc(C(C)(C)C)ccc2C)cc1	?	2.5µM*	-16	2%	-11%

From PubChem BioAssay
